Test results reported in PubChem BioAssay (NCI).
About 83,000 compounds went through this panel and 20% of them were active in at least one assay; those are over-represented in the sample as a whole.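 Growth was measured after 48 h exposure to one concentration of compound in 96-well plates. Values under 10 count as active.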 Activity calls are given as the source filed them.

Each compound was assayed on SF-268 CNS (assay: NCI-60 one-dose screen, 48 h (100 = growth as untreated, 0 = no growth, -100 = all killed)). Conditions: 10 µM unless noted.

| SMILES | growth |
| --- | --- |
| NNC(=O)c1sc2nc(-c3cnccn3)cc(-c3cccs3)c2c1N | 93.5% (inactive) |
| Cn1cc(-c2nnc(N)nc2-c2cn(C)c3ccc(F)cc23)c2cc(F)ccc21 | 78.5% (inactive) |
| COc1ccccc1/C=C/C=N/NC1=NC2C(S1)N(C)C(=O)N2c1ccccc1 (stereo not drawn) | 44.4% (inactive) |
| C[C@H]1[C@H](C)CC[C@]2(COC(=O)c3cccnc3)CC[C@]3(C)C(=CC[C@@H]4[C@@]5(C)CCCNC(C)(C)[C@@H]5CC[C@]43C)[C@H]12 | 76.3% (inactive) |

These compounds were tested on SF-295 CNS in the same assay as above. Conditions: 10 µM unless noted.

| SMILES | growth |
| --- | --- |
| CC1(C)CC[C@]2(C(=O)O)CC[C@]3(C)C(=CCC4[C@@]5(C)C[C@@H](O)[C@@H]6OC(c7ccccc7O)OC[C@@]6(C)C5CC[C@]43C)C2C1 (stereo partly drawn) | 30.2% (inactive) |
| CN(c1ccc(Br)cc1)S(=O)(=O)c1ccc(-c2cnc(C3CC3)o2)cc1 | -0.0962% (active) |
| CN1CCN(c2nc(-c3csc(-c4ccncc4)n3)cc3ccccc23)CC1 | 45.8% (inactive) |
| O=C(O)c1ccc(-n2cc(CNc3ccc(F)cc3)c(-c3ccc(C(F)(F)F)cc3)n2)cc1 | 63.9% (inactive) |
| CSc1nccc(-c2c(-c3ccc(F)c(OCc4ccc(F)cc4)c3)nc3sccn23)n1 | 80.3% (inactive) |
| O=C(COc1ccc(C2SCC(=O)N2c2ccccc2)cc1)c1ccccc1 (stereo not drawn) | 96.9% (inactive) |
| O=C(O)CNS(=O)(=O)c1ccc(Oc2ccc(S(=O)(=O)NCC(=O)O)cc2)cc1 | 113% (inactive) |
| Cn1nc(Nc2ccccc2)c(C(=O)NN)c1N | 103% (inactive) |
| COc1cc(/C=N/n2cnc3oc(-c4ccccc4)cc3c2=N)cc(CN2CCN(C)CC2)c1O | 109% (inactive) |
